Records with an inconclusive call do not appear. Activity calls are given as the source filed them. Unless noted, calls come from the whole dose curve; as a rule, active = well fitted curve in the direction sought with a large enough effect; inconclusive = small, poorly fitted or top-dose-only effect, or another doubt; inactive = no such curve, though single readings can be large; an effect the other way counts as inactive or inconclusive.
Tests used:
[1] = qHTS for Inhibitors of Cell Surface uPA Generation: Validation Assay (AID 493164);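 note: RAW 264.7 macrophage cells exposed to compound for 18 h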
How it was run: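 RAW 264.7, 4000 cells/well, o/n plating; cpd 7-pt 1:5 dilution 2.45 nM–38.3 uM final; 18 h, 37 C/5% CO2; ATP-Lite, 5 s luminescence exposure.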

[2] = molecular target: Galactokinase (Homo sapiens) (UniProt P51570); experiment: qHTS Validation Assay for Inhibitors of Human Galactokinase (GALK) (AID 493189)
Sequence of Galactokinase (Homo sapiens) (P51570 whole entry, looked up): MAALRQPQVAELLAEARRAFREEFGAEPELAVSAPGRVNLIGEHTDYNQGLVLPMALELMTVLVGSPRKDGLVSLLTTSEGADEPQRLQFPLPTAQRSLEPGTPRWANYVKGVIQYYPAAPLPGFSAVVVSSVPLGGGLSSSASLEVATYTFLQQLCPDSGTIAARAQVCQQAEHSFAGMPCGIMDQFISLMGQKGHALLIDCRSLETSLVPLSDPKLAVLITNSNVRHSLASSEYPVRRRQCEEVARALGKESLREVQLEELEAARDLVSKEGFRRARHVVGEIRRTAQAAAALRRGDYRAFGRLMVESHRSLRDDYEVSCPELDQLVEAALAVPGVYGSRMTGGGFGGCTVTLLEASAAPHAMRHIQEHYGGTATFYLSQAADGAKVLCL
How it was run: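 Luminescence from leftover ATP (Kinase-Glo Plus, 10 min) served as read-out after a 1 h room-temperature reaction of 5 nM GALK, 100 uM galactose and 35 uM ATP at pH8.0.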

[3] = Validation screen for small molecules that induce DNA re-replication in SW480 colon adenocarcinoma cells (AID 504364)
How it was run: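 SW480 cells seeded at 250 per well were exposed to compound or DMSO for 48 hr at 37 C, 5% CO2, then stained with Hoechst for 40 min. DNA content per nucleus was imaged (405 nm ex, 500-530 nm em).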

[4] = molecular target: Peptidyl-prolyl cis-trans isomerase NIMA-interacting 1 (Homo sapiens) (UniProt Q13526); experiment: qHTS Validation Assay to Find Inhibitors of Pin1 (AID 504536; active = well fitted inhibition curve with a large enough effect in the polarisation, with a control signal flat, not every such curve was filed as active; the % refers to the polarisation)
Sequence of Peptidyl-prolyl cis-trans isomerase NIMA-interacting 1 (Homo sapiens) (Q13526 whole entry, looked up): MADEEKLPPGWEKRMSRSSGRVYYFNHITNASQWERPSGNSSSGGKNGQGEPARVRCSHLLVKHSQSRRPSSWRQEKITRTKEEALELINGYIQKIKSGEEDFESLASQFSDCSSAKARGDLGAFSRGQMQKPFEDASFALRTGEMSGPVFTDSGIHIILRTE
How it was run: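 Fluorescence polarization competition: compounds (titration) displace HiFluor-488-labeled Pin1-1b peptide from Pin1 (0.3 uM final) in pH 7.5 HEPES buffer with DTT, 10 min at room temperature; %Activity normalized to no-enzyme wells, curves fitted.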

[5] = molecular target: Phosphoglycerate kinase, glycosomal (Trypanosoma brucei brucei) (UniProt P07378); experiment: qHTS Validation Assay to Find Inhibitors of Phosphoglycerate Kinase (AID 504547); note: potency is the fitted concentration of half-maximal effect
Sequence of Phosphoglycerate kinase, glycosomal (Trypanosoma brucei brucei) (P07378 whole entry, looked up): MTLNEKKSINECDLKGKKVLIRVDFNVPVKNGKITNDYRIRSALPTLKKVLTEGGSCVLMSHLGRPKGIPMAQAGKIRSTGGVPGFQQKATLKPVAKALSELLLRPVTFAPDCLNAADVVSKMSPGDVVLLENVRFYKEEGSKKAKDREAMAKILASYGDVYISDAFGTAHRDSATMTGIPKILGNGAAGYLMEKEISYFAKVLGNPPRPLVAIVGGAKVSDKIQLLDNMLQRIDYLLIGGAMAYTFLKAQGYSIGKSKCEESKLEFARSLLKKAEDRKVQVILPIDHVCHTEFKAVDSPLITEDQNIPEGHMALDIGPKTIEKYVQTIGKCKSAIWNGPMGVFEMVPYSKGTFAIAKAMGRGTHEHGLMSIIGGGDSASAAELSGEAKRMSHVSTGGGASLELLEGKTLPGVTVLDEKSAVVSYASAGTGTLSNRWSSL
How it was run: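 Inhibition of the enzyme is judged by a Kinase-Glo Plus luminescent signal following a one-hour incubation at room temperature. Because 1,3-BPG is unstable, it is made in situ by GAPDH at 100nM final; no-PGK wells define the baseline.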

[6] = molecular target: phosphoglycerate mutase (Leishmania major) (UniProt Q4Q090); experiment: qHTS Validation Assay to Find Inhibitors of Phosphoglycerate Mutase (AID 504548); settings: Potency: inhibition qHTS; note: potency is the fitted concentration of half-maximal effect
Sequence of phosphoglycerate mutase (Leishmania major) (Q4Q090 1-553): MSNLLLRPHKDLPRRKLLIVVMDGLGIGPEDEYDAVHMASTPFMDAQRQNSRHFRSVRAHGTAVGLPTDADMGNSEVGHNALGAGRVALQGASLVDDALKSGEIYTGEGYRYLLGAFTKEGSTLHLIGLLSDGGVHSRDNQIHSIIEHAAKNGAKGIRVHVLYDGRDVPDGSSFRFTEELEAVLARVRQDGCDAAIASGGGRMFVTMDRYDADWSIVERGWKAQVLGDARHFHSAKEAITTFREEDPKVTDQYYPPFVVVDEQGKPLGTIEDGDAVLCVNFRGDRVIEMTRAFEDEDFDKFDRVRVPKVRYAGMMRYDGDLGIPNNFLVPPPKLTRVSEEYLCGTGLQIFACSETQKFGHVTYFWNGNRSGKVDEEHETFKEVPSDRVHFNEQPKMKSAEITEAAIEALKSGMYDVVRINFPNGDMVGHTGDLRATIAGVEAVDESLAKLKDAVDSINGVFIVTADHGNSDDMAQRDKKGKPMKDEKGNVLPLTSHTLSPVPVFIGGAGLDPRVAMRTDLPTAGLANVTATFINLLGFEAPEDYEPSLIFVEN
How it was run: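 Lm PGAM at 1.25 nM final with substrate in 100 mM TEA pH 7.6, 5 mM MgCl2, 0.01% Tween-20; 45 min at room temperature. Kinase-GloPlus added, 10 min, end-point luminescence read.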

[7] = molecular target: Ubiquitin carboxyl-terminal hydrolase 1 (Homo sapiens) (UniProt O94782); experiment: Inhibitors of USP1/UAF1: Pilot qHTS (AID 504865);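 note: rhodamine fluorescence freed from ubiquitin-rhodamine substrate followed over time; top concentration of the series differs between compounds; nearly all actives have a fitted effect of over 35% in size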
Sequence of Ubiquitin carboxyl-terminal hydrolase 1 (Homo sapiens) (O94782 whole entry, looked up): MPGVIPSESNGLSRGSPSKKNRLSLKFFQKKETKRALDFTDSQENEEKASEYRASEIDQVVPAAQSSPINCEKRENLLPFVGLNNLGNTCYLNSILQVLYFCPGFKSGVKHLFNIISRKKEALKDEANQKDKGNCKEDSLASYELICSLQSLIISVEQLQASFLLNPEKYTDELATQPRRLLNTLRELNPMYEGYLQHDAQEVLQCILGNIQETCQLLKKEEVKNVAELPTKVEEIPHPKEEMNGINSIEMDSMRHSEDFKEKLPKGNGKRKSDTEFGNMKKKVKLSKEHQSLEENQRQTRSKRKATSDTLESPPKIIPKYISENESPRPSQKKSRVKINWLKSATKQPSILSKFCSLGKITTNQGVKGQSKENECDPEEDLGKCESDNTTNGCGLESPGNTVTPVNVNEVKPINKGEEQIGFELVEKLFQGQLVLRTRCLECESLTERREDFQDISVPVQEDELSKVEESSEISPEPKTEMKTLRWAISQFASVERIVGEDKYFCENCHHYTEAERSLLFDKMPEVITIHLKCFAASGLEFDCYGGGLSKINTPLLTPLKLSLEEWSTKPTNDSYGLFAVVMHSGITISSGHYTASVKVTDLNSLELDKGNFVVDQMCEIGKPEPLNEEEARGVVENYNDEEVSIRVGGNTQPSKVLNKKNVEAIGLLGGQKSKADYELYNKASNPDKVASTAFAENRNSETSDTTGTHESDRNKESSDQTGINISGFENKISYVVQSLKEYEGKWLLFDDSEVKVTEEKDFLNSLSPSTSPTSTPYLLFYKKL
How it was run: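 1nM USP1/UAF1 + cpd, 15 min RT; start w/ Ub-Rho 150nM final; kinetic FL 480/540 nm, 6 reads q60 s. Buffer 50mM HEPES pH 7.8, 0.5mM EDTA, 1mM TCEP, 0.01% Tween-20, 0.1 mg/ml BSA.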

[8] = qHTS for Inhibitors of ATXN expression: Validation of Cytotoxic Assay (AID 588349)
How it was run: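 HEK293 cells were dosed with titrated compounds for 72 hr at 37 degrees C. Viability was read by CellTiter Glo luminescence, with intracellular ATP as the marker of cell survival.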

[9] = qHTS for Inhibitors of ATXN expression: Validation (AID 588378); note: series mostly up to about 57 µM; nearly all actives have a fitted effect of over 75% in size
How it was run: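 Cells: HEK293-ATXN2-FFLuc, phenol-red free DMEM, 2 h attachment. Compound pin-transfer, 24 h, 37 degrees C, 5% CO2. CellTiter-Fluor 30 min, Ex405/Em525; Bright-Glo 5 min, luminescence 2 s exposure.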

[10] = molecular target: DNA dC->dU-editing enzyme APOBEC-3G (Homo sapiens) (UniProt Q9HC16); experiment: qHTS for inhibitors of Vif-A3G interactions: Validation (AID 588379)
Sequence of DNA dC->dU-editing enzyme APOBEC-3G (Homo sapiens) (Q9HC16 whole entry, looked up): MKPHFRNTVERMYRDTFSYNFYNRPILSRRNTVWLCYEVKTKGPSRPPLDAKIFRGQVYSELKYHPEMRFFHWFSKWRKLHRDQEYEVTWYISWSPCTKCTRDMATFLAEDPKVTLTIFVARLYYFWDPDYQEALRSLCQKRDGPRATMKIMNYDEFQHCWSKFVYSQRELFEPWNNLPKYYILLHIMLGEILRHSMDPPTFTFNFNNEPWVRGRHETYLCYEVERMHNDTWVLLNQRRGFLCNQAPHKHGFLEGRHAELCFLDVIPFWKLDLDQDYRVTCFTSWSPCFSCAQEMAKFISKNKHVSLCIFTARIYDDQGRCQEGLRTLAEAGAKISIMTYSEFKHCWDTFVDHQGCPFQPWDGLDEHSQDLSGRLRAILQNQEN
How it was run: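 HeLa cells stably expressing Vif and A3G-eYFP, 700 cells/well, incubated overnight at 37 deg C, then exposed to compound overnight at 37 deg C. Inhibition of Vif-mediated degradation read as increased yellow fluorescence (Ex 488/Em 500-530) by laser-scanning cytometry.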

[11] = molecular target: Estrogen receptor (Homo sapiens) (UniProt P03372); experiment: qHTS assay for small molecule agonists of estrogen receptor alpha signaling (AID 588514; calls by dose curve; note: nearly all actives have a fitted effect of over 70% in size)
Sequence of Estrogen receptor (Homo sapiens) (P03372 whole entry, looked up): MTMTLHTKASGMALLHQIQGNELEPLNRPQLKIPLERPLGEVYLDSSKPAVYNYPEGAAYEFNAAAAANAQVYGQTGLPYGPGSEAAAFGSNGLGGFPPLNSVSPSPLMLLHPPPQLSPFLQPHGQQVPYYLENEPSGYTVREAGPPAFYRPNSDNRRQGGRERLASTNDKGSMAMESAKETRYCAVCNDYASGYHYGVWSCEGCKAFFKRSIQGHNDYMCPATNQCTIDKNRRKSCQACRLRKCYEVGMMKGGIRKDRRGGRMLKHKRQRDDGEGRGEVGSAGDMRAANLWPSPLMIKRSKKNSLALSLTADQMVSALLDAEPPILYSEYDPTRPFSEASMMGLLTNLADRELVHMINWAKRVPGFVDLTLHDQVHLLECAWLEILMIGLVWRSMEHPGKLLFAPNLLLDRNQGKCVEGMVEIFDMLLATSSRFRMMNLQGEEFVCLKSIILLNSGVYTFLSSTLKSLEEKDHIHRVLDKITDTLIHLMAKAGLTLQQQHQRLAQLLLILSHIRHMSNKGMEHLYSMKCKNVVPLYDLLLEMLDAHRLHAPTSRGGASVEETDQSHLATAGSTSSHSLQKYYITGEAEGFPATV
How it was run: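 ER-alpha-UAS-bla GripTite HEK 293 cells in medium with 2% charcoal/dextran-treated FBS were treated with compound titrations at 37 C for 18 hrs; beta-lactamase reporter read by CCF4 fluorescence after 2 hrs at RT.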

[12] = molecular target: Glucocorticoid receptor (Homo sapiens) (UniProt P04150); experiment: qHTS assay for small molecule antagonists of glucocorticoid receptor signaling (AID 588533; active = well fitted inhibition curve with a large enough effect in the signal ratio, with a control signal flat, not every such curve was filed as active; the % refers to the signal ratio;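 note: cells stimulated with 2 nM dexamethasone as agonist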)
Sequence of Glucocorticoid receptor (Homo sapiens) (P04150 whole entry, looked up): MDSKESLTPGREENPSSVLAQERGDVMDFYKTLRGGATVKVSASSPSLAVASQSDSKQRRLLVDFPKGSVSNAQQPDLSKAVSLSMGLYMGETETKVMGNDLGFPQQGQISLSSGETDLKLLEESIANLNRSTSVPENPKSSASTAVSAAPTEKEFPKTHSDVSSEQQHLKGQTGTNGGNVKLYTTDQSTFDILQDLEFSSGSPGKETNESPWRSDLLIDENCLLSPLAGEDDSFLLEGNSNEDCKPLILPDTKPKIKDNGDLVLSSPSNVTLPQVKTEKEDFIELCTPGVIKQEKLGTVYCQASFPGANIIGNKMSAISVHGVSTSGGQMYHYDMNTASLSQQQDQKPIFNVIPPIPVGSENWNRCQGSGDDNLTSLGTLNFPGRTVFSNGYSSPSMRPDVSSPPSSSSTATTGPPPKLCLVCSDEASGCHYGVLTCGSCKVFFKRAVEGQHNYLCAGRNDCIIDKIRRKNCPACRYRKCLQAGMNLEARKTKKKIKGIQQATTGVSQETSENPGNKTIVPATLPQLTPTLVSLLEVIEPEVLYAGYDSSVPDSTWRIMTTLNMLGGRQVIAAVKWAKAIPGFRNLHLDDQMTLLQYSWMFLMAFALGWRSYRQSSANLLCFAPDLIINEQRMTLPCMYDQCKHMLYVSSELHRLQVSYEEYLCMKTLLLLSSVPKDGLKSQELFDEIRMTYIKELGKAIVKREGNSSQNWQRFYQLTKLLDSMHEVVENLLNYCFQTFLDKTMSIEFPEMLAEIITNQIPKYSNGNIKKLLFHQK
How it was run: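 Antagonist-mode qHTS: compound titrations added to GRE-bla HeLa cells, then dexamethasone 2 nM final; 18 h, 37 C. CCF4 FRET fluorescence normalized to dexamethasone and DMSO; IC50 from Hill fit.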

Measured: Potency

NCCCCNCCCN
not listed: [11] | [12]
inactive: all other assays above

CN(C)CCCC1(c2ccc(F)cc2)OCc2cc(C#N)ccc21 (centres undefined)
not listed: [9] | [10] | [11] | [12]
inactive: all other assays above

Cc1cc(O)c2c(c1)C(=O)c1cc(O)cc(O)c1C2=O
inactive: [1] | [2] | [3] | [4] | [5] | [8] | [9]

O=Nc1c(-c2c(O)[nH]c3cc(Br)ccc23)[nH]c2ccccc12
inactive: [1] | [2] | [3] | [4] | [7] | [9]
active: [6] 21.3 µM

Nc1nc(OCc2ccccc2)c2[nH]cnc2n1
not listed: [8] | [10] | [11] | [12]
inactive: all other assays above

NNc1nncc2ccccc12
not listed: [10] | [11] | [12]
inactive: all other assays above

O=c1c(O)c(-c2cc(O)c(O)c(O)c2)oc2cc(O)cc(O)c12
active: [5] 3.01 µM
inactive: [1] | [2] | [3] | [6] | [10]

CC(=O)N1CCN(c2ccc(OC[C@H]3CO[C@](Cn4ccnc4)(c4ccc(Cl)cc4Cl)O3)cc2)CC1
not listed: [7] | [8] | [9]
inactive: all other assays above

C[C@@H](N)C1CCC(C(=O)Nc2ccncc2)CC1 (some centres undefined)
not listed: [10] | [11] | [12]
inactive: all other assays above

Oc1ccc(-c2nc(-c3ccc(F)cc3)c(-c3ccncc3)[nH]2)cc1
not listed: [7] | [10] | [11] | [12]
inactive: all other assays above

COc1ccc2cc([C@H](C)C(=O)O)ccc2c1
not listed: [7] | [10] | [11] | [12]
inactive: all other assays above

Source: PubChem BioAssay (NCATS)
